From PubChem
FMDV inh = High Throughput Screening for Foot and Mouth Disease Virus Antivirals; FMDV antiviral cell-based qHTS; Potency, µM (titrated, usually from 57.9 µM), without a hit: top-dose activity change, negative = inhibition, most hits filed as inhibitors; hit rate 1.2% among 410,000; AID 1159524, 2015; calls by dose curve; tested in HEK293T cells; also: read-out not given here; potency is read from the fitted curve at half-maximal effect; nearly all actives have a fitted effect of over 45% in size
HCMV antiviral = qHTS Assay for inhibitors of the human cytomegalovirus (HCMV). HFF cells, HCMV-luciferase reporter, 72 h; stronger effect = lower value. hit rate 4.5% among 410,000. activity change, negative = inhibition, % at 57.5 µM; in the data active = activity change below about -60%; inconclusive = no clear call, values can overlap the other calls; inactive = above about -39%
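After 16 h attachment at 37C, HFF cells received test compound and HCMV-luciferase (1 PFU/cell); reporter luminescence read 72 h later, data normalized against buffer-only and known inhibitor Salinomycin.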
LASV entry inh = qHTS for Inhibitors of binding or entry into cells for Lassa Virus; hit rate 1.2% among 300,000; Lassa virus pseudotype entry inhibition, cell reporter; Potency, µM (series often up to 37.9 µM), without a hit: top-dose activity change, negative = inhibition, actives largely listed as inhibitors; calls by dose curve; tested in HEK293 cells; also: potency is read from the fitted curve at half-maximal effect; nearly all actives have a fitted effect of over 50% in size
VACV Venus inh = qHTS for Stage-Specific Inhibitors of Vaccinia Orthopoxvirus: Venus Reporter Primary qHTS; hit rate 0.46% among 330,000; Potency, µM (titrated, usually from 36.5 µM), for the others: at the top dose activity change, negative = inhibition, actives largely listed as inhibitors; Vaccinia virus Venus reporter expression, fluorescence; calls by dose curve; tested in A549 cells; also: potency is read from the fitted curve at half-maximal effect; nearly all actives have a fitted effect of over 30% in size
Vaccinia mCherry = qHTS for Stage-Specific Inhibitors of Vaccinia Orthopoxvirus: mCherry Reporter Primary qHTS | Vaccinia virus mCherry reporter infection, fluorescence | Potency, µM (doses to about 36.5 µM), for the others: at the top dose activity change, negative = inhibition, hits mostly inhibitors | hit rate 0.63% among 310,000; calls by dose curve; tested in A549 cells; also: potency is read from the fitted curve at half-maximal effect; nearly all actives have a fitted effect of over 35% in size
Marburg entry inh = qHTS for inhibitors of binding or entry into cells for Marburg Virus; AID 540276, 2011; Potency, µM (top dose mostly 37.8 µM), for the others: at the highest dose activity change, negative = inhibition, most hits filed as inhibitors; Marburg virus pseudotyped entry inhibition, cell reporter; hit rate 1.8% among 300,000; calls by dose curve; tested in HEK293 cells; also: potency is read from the fitted curve at half-maximal effect
* marks the source's active call; other numbers are inactive results; [ ] = dose if it differs, or a comment. Only some compounds are listed: those with a hit (about 6.5% of all), similar ones and a draw of the others. % is scaled to controls: 0 for no effect and ±100 for the full control effect.

Results for Cc1cc(N)n2ncc(-c3ccccc3)c2n1 ?
FMDV inh: 46%; HCMV antiviral: 102; LASV entry inh: -19%; VACV Venus inh: -21%; Vaccinia mCherry: -10%; Marburg entry inh: inconclusive

How did O=C(NCc1ccc2c(c1)OCO2)Nc1ccc(Cl)cc1 do in these assays?
FMDV inh: 34%; HCMV antiviral: -1

How did Cc1c(C(=O)Nc2ccc(F)c(F)c2)oc2ccc(S(=O)(=O)N(C)C3CCCCC3)cc12 do in these assays?
FMDV inh: inconclusive; HCMV antiviral: inconclusive; LASV entry inh: -27%[46.1 µM]; VACV Venus inh: -29%; Vaccinia mCherry: inactive

What do the screens show for `COc1cc2ccccc2cc1C(=O)NNC(=O)c1ccccc1O`?
HCMV antiviral: -91*

Results for O=C(C(Cc1ccccc1)N1C(=O)c2ccccc2C1=O)N1CCc2ccccc21 (stereo not drawn) ?
FMDV inh: -8%; HCMV antiviral: 19; LASV entry inh: inconclusive; VACV Venus inh: -11%; Marburg entry inh: inconclusive

Results for O=C(c1cc(F)c(F)cc1Cl)N1CCN(S(=O)(=O)c2cccs2)CC1 ?
FMDV inh: -11%; HCMV antiviral: -4; LASV entry inh: inconclusive; VACV Venus inh: -8%; Vaccinia mCherry: -20%; Marburg entry inh: -17%[46.1 µM]

What do the screens show for `COc1cccc(-c2cc3c(Nc4cc(OC)c(OC)c(OC)c4)nccc3[nH]2)c1`?
HCMV antiviral: -34

Results for CN(Cc1ccc(F)cc1)S(=O)(=O)c1nnc(NC(=O)c2ccccc2Br)s1 ?
FMDV inh: 12%; HCMV antiviral: -3; LASV entry inh: 0%[46.1 µM]; VACV Venus inh: -11%; Vaccinia mCherry: -19%

What do the screens show for `O=C(CCl)N1c2ccccc2SCC1c1ccccc1` (stereo not drawn)?
FMDV inh: 28µM*; HCMV antiviral: -98*; LASV entry inh: inconclusive; VACV Venus inh: -20%; Vaccinia mCherry: -27%; Marburg entry inh: inconclusive

What do the screens show for `CCCn1c(N)c(C(=O)CSc2nnc(-c3ccoc3C)n2C)c(=O)n(C)c1=O`?
FMDV inh: -30%; HCMV antiviral: 5

What do the screens show for `C/C(CCC(C)C)=N\NC(=O)COc1ccccc1-c1ccccc1`?
FMDV inh: -10%; HCMV antiviral: -90*; LASV entry inh: inconclusive; VACV Venus inh: -11%; Vaccinia mCherry: -13%; Marburg entry inh: inconclusive

Results for Cc1ccc(NS(=O)(=O)c2cc(NC(=O)c3ccc4c(c3)NC(=O)CS4)ccc2C)c(C)c1 ?
FMDV inh: inconclusive; HCMV antiviral: inconclusive; LASV entry inh: inconclusive; VACV Venus inh: -12%; Vaccinia mCherry: inactive; Marburg entry inh: 10µM*

What do the screens show for `CN1/C(=C\C(=O)C[n+]2ccc3ccccc3c2)C(C)(C)c2ccccc21`?
FMDV inh: inconclusive; HCMV antiviral: -97*; LASV entry inh: inconclusive; VACV Venus inh: -4%; Vaccinia mCherry: -3%; Marburg entry inh: inconclusive

What do the screens show for `CCC[C@H]1[C@@H](NC(=O)Nc2cccc(C#N)c2)CC[C@@]23CCCN2C(=O)CCC[C@@H]13`?
HCMV antiviral: -17

Results for CCn1nc(C)c(/C=N/NC(=S)Nc2ccc(Cl)cc2Cl)c1C ?
FMDV inh: 10%; HCMV antiviral: -103*; LASV entry inh: -9%; VACV Venus inh: -14%; Vaccinia mCherry: -22%; Marburg entry inh: -18%

Results for O=C(Nc1ccc(-c2ccccc2)cc1)c1ccco1 ?
FMDV inh: -6%; HCMV antiviral: -64*; LASV entry inh: 0%[46.1 µM]; VACV Venus inh: -14%; Vaccinia mCherry: -3%; Marburg entry inh: inconclusive

How did CCc1cccc2c(C(=O)CN3C(=O)NC4(CCc5ccccc54)C3=O)c[nH]c12 (stereo not drawn) do in these assays?
FMDV inh: -27%; HCMV antiviral: -69*; LASV entry inh: inconclusive; VACV Venus inh: inconclusive; Vaccinia mCherry: inconclusive; Marburg entry inh: inconclusive

Results for CC(=O)Oc1c2c(c(CC=C(C)C)c3c1C(=O)C1=CC4CC5C(C)(C)OC(C/C=C(\C)C(=O)O)(C4=O)[C@]15O3)OC(C)(CCC=C(C)C)C=C2 (stereo partly drawn) ?
FMDV inh: 4µM*; VACV Venus inh: inconclusive; Vaccinia mCherry: 11µM*

What do the screens show for `CC(=O)N1c2ccc(S(=O)(=O)NCC3CCC(C(=O)Nc4ccc(C)cc4)CC3)cc2CC1C` (stereo not drawn)?
FMDV inh: inconclusive; HCMV antiviral: -23; LASV entry inh: 1%[46.1 µM]; VACV Venus inh: -23%; Vaccinia mCherry: -13%

How did O=C1C=C(c2cc(C(F)(F)F)cc(C(F)(F)F)c2)C[C@@H](c2ccc(Cl)cc2)C1 do in these assays?
FMDV inh: -25%; HCMV antiviral: 2; VACV Venus inh: -19%; Vaccinia mCherry: inconclusive

What do the screens show for `Cc1cccn2c(=O)c(C=O)c(Cl)nc12`?
FMDV inh: 32µM*; HCMV antiviral: -88*; LASV entry inh: inconclusive; VACV Venus inh: -14%; Vaccinia mCherry: -15%; Marburg entry inh: inconclusive

How did COc1cc(/C=C/[N+](=O)[O-])ccc1OC(=O)c1cc2ccccc2oc1=O do in these assays?
FMDV inh: -13%; HCMV antiviral: -72*; LASV entry inh: 11%[46.1 µM]; VACV Venus inh: -16%; Vaccinia mCherry: -4%; Marburg entry inh: 21%[46.1 µM]

What do the screens show for `O=C(CC(Nc1ccc(F)cc1)C(=O)O)c1ccccc1` (stereo not drawn)?
FMDV inh: 29%; HCMV antiviral: -102*; LASV entry inh: inconclusive; VACV Venus inh: -2%; Vaccinia mCherry: -15%; Marburg entry inh: -4%

Results for COCCNC(=O)C(c1cccs1)N(C(=O)Cn1nnc2ccccc21)c1ccccc1 (stereo not drawn) ?
FMDV inh: 14%; HCMV antiviral: 34; LASV entry inh: 6%; VACV Venus inh: -17%; Vaccinia mCherry: -26%; Marburg entry inh: 20%

What do the screens show for `O=C(Nc1nc2ccc(F)cc2s1)c1ccc([N+](=O)[O-])o1`?
FMDV inh: -5%; HCMV antiviral: inconclusive; VACV Venus inh: 10µM*; Vaccinia mCherry: inconclusive

Results for CN1C(=O)N=C2N=CN(C)C2C1=O (stereo not drawn) ?
Marburg entry inh: 4%

How did Cc1cccc(CNc2ccnc(-c3ccoc3)n2)c1 do in these assays?
FMDV inh: -4%; VACV Venus inh: inconclusive; Vaccinia mCherry: inconclusive

How did CC1(C)c2ccccc2N2CC(=O)N[C@@]21/C=C/C=C/c1ccccc1 do in these assays?
FMDV inh: -28%; HCMV antiviral: -66*; LASV entry inh: 6%; VACV Venus inh: -16%; Vaccinia mCherry: -23%; Marburg entry inh: inconclusive

What do the screens show for `Cc1sc2nc(SCC(=O)NCc3ccco3)n(CCc3ccccc3)c(=O)c2c1C`?
FMDV inh: 0%; HCMV antiviral: -68*; LASV entry inh: -23%; Marburg entry inh: inconclusive

How did CCOc1ccc(NC(=O)Cn2nc(Cc3ccncc3)c3ccccc3c2=O)cc1 do in these assays?
FMDV inh: -13%; HCMV antiviral: -18; LASV entry inh: 17%[46.1 µM]; VACV Venus inh: -9%; Vaccinia mCherry: -11%; Marburg entry inh: inconclusive
